Inconclusive results are not listed. Unmarked numbers belong to inactive results. Calls of active or inactive are those of the source. Calls follow the shape of the dose curve; as a rule, active = well fitted cell-killing curve with a large enough effect in the repeat runs; inconclusive = weak or mixed curves; inactive = no such curve, though single readings can be large or run the other way.
experiment: qHTS assay to identify small molecule antagonists of the androgen receptor (AR) signaling pathway - cell viability counter screen (AID 743033; also: nearly all actives have a fitted effect of over 45% in size); settings: AR-bla HEK293 viability, CellTiter-Glo luminescence, 16 h; series mostly up to 58.5 µM; activity change, negative = cytotoxicity: at the top concentration
Description: National Center for Advancing Translational Sciences [NCATS]
NIH Chemical Genomics Center [NCGC]
U.S. Environmental Protection Agency [EPA]
National Institutes of Environmental Health Sciences [NIEHS]
National Toxicology Program [NTP]
U.S. Food and Drug Administration [FDA]
Androgen receptor (AR), a nuclear hormone receptor, plays a critical role in AR-dependent prostate cancer and other androgen related diseases. Endocrine disrupting chemicals (EDCs) and their interactions with steroid hormone receptors like AR may cause disruption of normal endocrine function as well as interfere with metabolic homeostasis, reproduction, developmental and behavioral functions. To identify the compounds that inhibit AR signaling, GeneBLAzer AR-UAS-bla-GripTite cell line (Invitrogen, Carlsbad, CA, USA) containing a beta-lactamase reporter gene under control of an Upstream Activator Sequence (UAS) stably integrated into HEK293 cells was used to screen the Tox21 10K compound library. The cytotoxicity of the Tox21 compound library against the AR-bla cell line was tested in parallel by measuring the cell viability using CellTiter-Glo assay in the same wells.
Tox21 Assay Protocol Summary:
AR-bla cells were dispensed at 2,000 cells/5 uL of assay medium per well into black wall/clear-bottom 1536-well plates using a Multidrop Combi (ThermoFisher Scientific, Waltham, MA) dispenser. After the assay plates were incubated at a 37C and 5% CO2 for 4 hr, 23 nL of compounds dissolved in DMSO, positive controls or DMSO only was transferred to the assay plate by a Pintool station (Kalypsys, San Diego, CA), followed by addition of 1 uL of agonist (R1881) in culture medium using a Bioraptr Flying Reagent Dispenser (FRD) workstation (Beckman Coulter, Indianapolis, IN, USA). The plates were incubated at a 37C and 5% CO2 for 16 h. After 1 uL of LiveBLAzerTM B/G FRET substrate was added using a Bioraptr FRD, the plates were incubated at room temperature for 2 h and fluorescence intensity was measured by an Envision plate reader (PerkinElmer, Shelton, CT). For cell viability readout that measures cytotoxicity, 4 ul/well of CellTiter-Glo reagent was added into the assay plates using a Bioraptr FRD. After 30 min incubation at room temperature, the luminescence intensity in the plates was measured using a ViewLux (PerkinElmer) plate reader.
% is scaled to controls: 0 for no effect and ±100 for the full control effect.

SMILES	outcome	activity change, negative = cytotoxicity
[N-]=[N+]=[N-]	inactive	
Cc1ccc(N)cc1N	inactive	
O=c1n(Cl)c(=O)n(Cl)c(=O)n1Cl	inactive	
Nc1ccc(Br)cc1		3.92%
CCC[N+](=O)[O-]	inactive	
CCN(CC)CCO	inactive	
C#CCN(C)[C@H](C)Cc1ccccc1	inactive	
NCCc1ccc(O)cc1	inactive	
CN(C)CCO	inactive	
O=S(=O)(c1ccc(Cl)cc1)c1cc(Cl)c(Cl)cc1Cl	inactive	
C=CC(N)=O	inactive	
CCCCOC(=O)c1ccccc1C(=O)OCCCC	inactive	
CCCCCCCCCl	inactive	
O=NN1CCCC1		9.25%
ClCCBr	inactive	
CCOC(=O)c1ccccc1C(=O)OCC	inactive	
CC(C)C#N	inactive	
CCC(C)(CC)c1cc(NC(=O)c2c(OC)cccc2OC)on1	inactive	
CN1C(=O)CN=C(c2ccccc2)c2cc(Cl)ccc21	inactive	
O=c1[nH]c(=O)[nH]c(=O)[nH]1	inactive	

SMILES	outcome	activity change, negative = cytotoxicity
CC(C)C1(C)N=C(c2nc3ccccc3cc2C(=O)O)NC1=O (stereo not given)	inactive	
Nc1ccc(Oc2ccc(N)cc2)cc1	inactive	
COC(=O)c1ccccc1N	inactive	
CCCCCCCCCCCC#N	inactive	
CCC[CH2][Sn]([Cl])([Cl])[Cl]	inactive	
O=Cc1cccc(Oc2ccccc2)c1		-0.16%
CC(C)NC(=O)N1CC(=O)N(c2cc(Cl)cc(Cl)c2)C1=O	inactive	
CNC(=O)Oc1ccccc1OC(C)C	inactive	
CCNc1nc(NC(C)C)nc(SC)n1		0.406% [at 78.9 µM]
C1CC2OC2CC1C1CO1 (stereo not given)	inactive	
Cc1cccc([N+](=O)[O-])c1	inactive	
Clc1cccc(Cl)c1Cl	inactive	
CC(C)(C)OOC(C)(C)C	inactive	
CCOP(OCC)OCC	inactive	
CC(C#N)CCC#N (stereo not given)	inactive	
O=c1ccc(=O)[nH][nH]1	inactive	
c1cc2c3c(cccc3c1)CC2	inactive	
Cc1cc(Cl)ccc1O	inactive	
CN(C)[C@@H]1C(=O)C(C(N)=O)=C(O)[C@@]2(O)C(=O)C3=C(O)c4c(O)cccc4[C@@](C)(O)[C@H]3C[C@@H]12	inactive	
CCCN(CCC)N=O	inactive	

— PubChem BioAssay (Tox21)
